Screen size: about 220,000 compounds; about 1,600 (0.73%) were called active. The list comes from a sample in which actives are over-represented; it also holds similar structures and randomly drawn compounds. Unmarked numbers belong to inactive results.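 Rule for the calls: active = inhibition above about 70% (limit read from the data); inactive = the rest.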

In the assay the target is 14-3-3 protein zeta/delta (Bos taurus) (UniProt P63103). The assay can be described thus: inhibitors of 14-3-3 zeta/Bad binding, primary screen, biochemical, TR-FRET, bovine 14-3-3 zeta (AID 781).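 Note: 0% = full 14-3-3 plus peptide FRET controls and 100% = background without 14-3-3.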 The settings on record: TR-FRET 14-3-3zeta/Dy647-pBad peptide displacement, 1 h; at 21.7 µM; stronger effect = higher value. On the technique in general: Time-resolved FRET reads energy transfer from a long-lived donor to a nearby acceptor.
Chain of 14-3-3 protein zeta/delta (Bos taurus) (P63103 whole entry, looked up): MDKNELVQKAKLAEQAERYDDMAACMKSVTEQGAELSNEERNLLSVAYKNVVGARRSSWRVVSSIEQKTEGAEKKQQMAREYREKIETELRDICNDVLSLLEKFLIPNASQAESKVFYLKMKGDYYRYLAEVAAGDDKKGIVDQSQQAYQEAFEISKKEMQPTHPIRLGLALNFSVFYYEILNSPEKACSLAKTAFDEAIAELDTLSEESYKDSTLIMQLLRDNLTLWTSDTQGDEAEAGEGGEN
For `Cc1cc(NC(=O)OC(C)C)ccc1-c1ccc(NC(=O)OC(C)C)cc1C`, the inhibition (in general, the drop in the measured response relative to a control, in per cent) was 12%.

For the molecule `CCN(c1ccccc1)S(=O)(=O)c1ccc(NC(=O)C(C)(C)C)cc1`, the inhibition was 4.53%.

With `CN(C)CCCNC(=S)NCc1ccc(Cl)cc1`, the inhibition is -10.2%.

With `Cc1cccc(C(=O)Nc2ccc3c(c2)C(=O)N(CC(C)C)C3=O)c1`, the inhibition is -3.81%.

As to `C=CCn1c(N)c(C(=O)OCC(C)C)c2nc3ccccc3nc21`, the inhibition is 79.3% [fluorescence artefact?] (active).

Consider `COc1cc(/C=N\NC(=O)c2nonc2N)c(OC)cc1Br`, for which the inhibition is 71.1% [fluorescence artefact?] (active).

As to `S=c1[nH]nc(-c2ccco2)n1/N=C/c1ccccc1`, the inhibition was -2.42%.

On to `COc1cccc(NC(=O)c2ccc3c(SCC(=O)O)c4c(nc3c2)CCCC4)c1`, for which the inhibition is -11.6%.

As to `COc1ccc(-c2csc(NC(=O)c3ccc(N4C(=O)CCC4=O)cc3)n2)cc1OC`, the inhibition was -4.66%.

Consider `Cc1ccc(Nc2ccc(C(N)=O)cc2[N+](=O)[O-])cc1`, for which the inhibition was 0.31%.

Regarding `O=c1c(-c2ccccc2)coc2cc(O)ccc12`, the inhibition is 4.45%.

As for `COc1ccc(Br)cc1CN1CCN(C(=O)c2cccc(OC)c2OC)CC1`, the inhibition was 81.3% (active).

As for `CCN(CC)CCNCC(=O)Nc1ccc(Oc2ccccc2)cc1`, the inhibition is 20.5%.

Regarding `Fc1ccccc1/C=N/n1c(-c2cccnc2)n[nH]c1=S`, the inhibition was 0.38%.

Turning to `CCc1ccc(S(=O)(=O)NCC(O)COc2ccc(OC)cc2)cc1` (stereo not given), the inhibition was -1.31%.

On to `COc1ccc(-n2nnc3c(=O)n(CC(=O)OCc4ccccc4)cnc32)cc1`, for which the inhibition is 7.97%.

As for `Cc1cc2nc3c(=O)n(Cc4ccccc4)c(=O)[nH]c3nc2cc1N`, the inhibition was -0.29%.

In the case of `COc1ccc(N2CCN(C(=O)c3ccc4c(Cl)c5c(nc4c3)CCCC5)CC2)cc1`, the inhibition was -10.1%.

Take `Cc1[nH]nc(SCC(=O)NCC(C)C)c1[N+](=O)[O-]`: the inhibition was 94% (active).

As for `Cc1cccc(C(=O)Nc2ccc(C(=O)/C=C/c3cccs3)cc2)c1`, the inhibition was 14.9%.

Consider `C=CCn1c(N)c(S(=O)(=O)c2cccs2)c2nc3ccccc3nc21`, for which the inhibition is -4.17%.

Regarding `O=c1[nH]c(=S)[nH]c2[nH]c(=S)[nH]c12`, the inhibition was 73.3% (active).

Turning to `CCCCCCNS(=O)(=O)c1ccccc1Br`, the inhibition was -7.16%.

Consider `O=C(COc1ccccc1)NCCc1nc2ccccc2[nH]1`, for which the inhibition was -2.28%.

Consider `FC(F)(F)c1nc(-c2ccccc2)ncc1-c1nnnn1-c1ccccc1`, for which the inhibition is 13.7%.

`Oc1ccc2ccccc2c1C=Nc1ccccc1`: the inhibition was 4.91%.

On to `COc1ccccc1CNC(=O)C1CCN(S(C)(=O)=O)CC1`, for which the inhibition is 74% (active).

As to `CCCCOc1ccc(CON(C(C)=O)C(C)=O)cc1Cl`, the inhibition is 3%.

As to `Cc1ccc(C)c(SCc2nc3sc(C(=O)O)c(C)c3c(=O)[nH]2)c1`, the inhibition is 0.11%.

`Cc1ccc2[nH]c3c(=O)n(Cc4ccccn4)cnc3c2c1`: the inhibition is -4.28%.

Regarding `CCCc1nc(-c2cc3cc(C)ccc3[nH]c2=O)no1`, the inhibition was -0.29%.

In the case of `CSc1n[nH]c(=S)n1N`, the inhibition is -10%.

With `O=C(CN1C(=O)NC2(CCCCCC2)C1=O)NC1CC1`, the inhibition is 8.5%.

On to `CNc1ccc(NC(C)=O)cc1[N+](=O)[O-]`, for which the inhibition is 5.82%.

`Cc1ccc(C(=O)/C=C/Nc2ccc(S(=O)(=O)Nc3onc(C)c3C)cc2)cc1`: the inhibition is -24.4%.

As for `CN(C)N=Nc1ccc2nc[nH]c2c1`, the inhibition was -55.4%.

Consider `Cc1nc(SCC(=O)Nc2cc(C)on2)c2c(C)c(C)sc2n1`, for which the inhibition is 85.3% (active).

As for `O=C(NC(=S)N1CCN(Cc2ccccc2)CC1)c1ccccc1`, the inhibition was -19.4%.

For the molecule `Cc1ccc2nc(NCCCNC(=O)c3cnccn3)c(C#N)cc2c1`, the inhibition is 70.8% (active).

Turning to `S=c1[nH]nc(-c2cc(-c3ccccc3)n[nH]2)n1/N=C/c1c2ccccc2cc2ccccc12`, the inhibition is 77.8% (active).

`COc1ccc(-c2nc3n(c2Br)CCC3)cc1`: the inhibition was 73.6% (active).

Consider `CCc1ccccc1NC(=O)CN(C)C(=O)COc1ccc(C)nc1[N+](=O)[O-]`, for which the inhibition was -17.4%.

On to `CN(CC(=O)N1CCN(c2ccccc2)CC1)S(=O)(=O)c1cccs1`, for which the inhibition was -17.7%.

For the molecule `O=C(Nc1ccccc1Cl)c1ccccc1S(=O)(=O)c1ccccc1[N+](=O)[O-]`, the inhibition was 5.14%.

Regarding `Brc1cccc(-c2nnc3n2CCC3)c1`, the inhibition was -2.99%.

On to `CNC(=O)NC(=O)CSc1nnc(-c2ccc(F)cc2)n1CC1CCCO1` (stereo not given), for which the inhibition is -19.5%.

Turning to `Cc1ccnc(NS(=O)(=O)c2ccc(NC(=O)c3ccc(S(=O)(=O)N(C)C)cc3)cc2)n1`, the inhibition was -9.02%.

`CC1(C)OC(=O)C(=CNC(CO)C(=O)O)C(=O)O1` (stereo not given): the inhibition is 12.2%.

For `CCC1CO/C(=C(\C(=C(Cl)Cl)N2CCOCC2)[N+](=O)[O-])N1` (stereo not given), the inhibition is 93.7% (active).

As for `COc1ccccc1/C=C/C=N/NC(=O)CN1CCN(Cc2ccccc2)CC1`, the inhibition was -5.86%.

As for `O=[N+]([O-])c1cccc(/C([O-])=C(/C(=S)Nc2ccccc2F)[n+]2ccccc2)c1`, the inhibition is -7.84%.

For the molecule `CCC(Oc1ccccc1)C(=O)NCc1cccnc1` (stereo not given), the inhibition was -2.17%.

For `CC(C)C(=O)NCc1cc(-c2ccc(Cl)cc2)no1`, the inhibition is 9.14%.

As for `COc1ccc(C(c2nnnn2Cc2cccs2)N2CCN(c3ccccc3)CC2)cc1OC` (stereo not given), the inhibition is -7.19%.

As for `COC(=O)Cc1nc2ccccc2[nH]1`, the inhibition is 78.5% (active).

Take `COc1cccc(CN(C)CC(=O)Nc2sc3c(c2C#N)CCC3)c1`: the inhibition is -5.48%.

As to `CC1CCN(C(=S)NC2CC3CCC2C3)CC1` (stereo not given), the inhibition is -3%.

Turning to `CN1C(=O)/C(=N/OC(=O)c2ccccc2Br)c2ccccc21`, the inhibition was 9.1%.

On to `COc1ccc(C(=O)N(Cc2ccc(N(C)C)cc2)C2CCS(=O)(=O)C2)cc1` (stereo not given), for which the inhibition is -0.9%.

In the case of `Oc1ccccc1N1CCN(c2ncnc3sc(-c4ccccc4)cc23)CC1`, the inhibition is -3.44%.

Turning to `O=C(c1ccco1)N1CCN(CCOc2ccccc2)CC1`, the inhibition was -0.94%.

As to `NC(N)=N/N=C/c1ccc(OCc2ccc(Cl)cc2Cl)cc1`, the inhibition is 98.2% [fluorescence artefact?] (active).

As to `COc1ccc(N2CCN(Cc3nnc(-c4ccccc4)o3)CC2)cc1`, the inhibition was -10.5%.

Consider `O=C(Oc1cccnc1)c1cc2ccccc2oc1=O`, for which the inhibition was 17.9%.

On to `O=C(NNC(=S)NC1CC2CCC1C2)c1ccc(Cl)cc1` (stereo not given), for which the inhibition is -16.9%.

The record behind these values is PubChem BioAssay AID781 (Emory University Molecular Libraries Screening Center, 2007).
